Inconclusive results are not listed. A call without a number means that no potency is given here. The source made the active and inactive calls. The call rests on the fitted dose curve; in most records, active means well fitted inhibition curve with a large enough effect; inconclusive means small, poorly fitted or top-dose-only effect; inactive means no such curve, though single readings can be large or run the other way.
Test: Confirmation assay for measurement of the activity of small molecule inhibitors on Zika virus induced Caspase-3 activity in human astrocytoma cells
In short: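 SNB-19, 250 cells/well, cultured 16-20 h; cpd 1 h pre-incubation; ZIKV 2 FFU/cell, 6 h, 37 C/5% CO2; Caspase-Glo 3/7 30 min RT; luminescence; normalized vs uninfected/infected controls.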

Row | Compound | Potency
1 | CC(=NNC(=S)N1CCC1)c1ccccn1 | inactive
2 | CC(O)=C(C#N)C(=O)Nc1ccc(C(F)(F)F)cc1 | 0.869 µM (active)
3 | COc1ccc(NC(=O)/C=C/c2ccc(Cl)cc2)cc1 | 3.46 µM (active)
4 | CCCC(=O)OC[C@@H](OC(=O)CCC)[C@@H](OC(=O)CCC)[C@H](Cn1c2nc(=O)[nH]c(=O)c-2nc2cc(C)c(C)cc21)OC(=O)CCC | inactive
5 | CNC1[C@H](O)C(O[C@@H]2C(O)C(O[C@H]3O[C@H]([C@@H](C)NC)CC[C@H]3N)[C@@H](N)C[C@H]2N)OC[C@]1(C)O (stereo partly specified) | inactive
6 | CCC(C)SSc1ncc[nH]1 (stereo unspecified) | inactive
7 | O=C(Oc1ccccc1)c1cccc(C(=O)Oc2ccccc2)c1 | 4.47 µM (active)
8 | Cc1cccc(C#Cc2ccccc2)n1 | 4.89 µM (active)
9 | O=C1C[C@@H](c2ccc(O)cc2)Oc2cc(O)cc(O)c21 | 15.5 µM (active)
10 | O=C(/C=C/c1ccccc1)NCCO | inactive
11 | O=C(Nc1cc2cc[nH]c2cn1)c1ccccc1 | 4.35 µM (active)
12 | CCN1/C(=C/C=C/c2sc3ccccc3[n+]2CC)Sc2ccccc21 | inactive
13 | O=C(O)[C@H](CC(=O)N1C[C@@H]2CCCC[C@H]2C1)Cc1ccccc1 | inactive
14 | CCCCCCOc1ccccc1C(N)=O | inactive
15 | CO[C@H]1C(=O)[C@]2(C)[C@@H](OC)C[C@H]3OC[C@@]3(OC(C)=O)[C@H]2[C@H](OC(=O)c2ccccc2)[C@]2(O)C[C@H](OC(=O)[C@H](O)[C@@H](NC(=O)OC(C)(C)C)c3ccccc3)C(C)=C1C2(C)C | inactive
16 | COc1ccc(-c2cc(=O)c3c(O)cc(O)cc3o2)cc1O | 13.8 µM (active)

— PubChem BioAssay AID1224853 (National Center for Advancing Translational Sciences (NCATS), 2016)
